Consider 73 molecules from PubChem BioAssay AID977606 (Broad Institute, 2014).

Among all 1,500 compounds or so, about 430 (29%) were called active. The rule behind the calls is not given here. The list is a sample of the results. Entries with a potency or affinity are not part of this list.

The test is described as follows: glucose-independent GLuc insulin release activation – cell-based, INS-1E, Gaussia luciferase, luminescence, cherry-pick, counter-screen for glucose-dependent insulin secretion activators, dose response (AID 977606). The note with it: INS-1E Gaussia luciferase insulin secretion, no glucose, 100% = twice neutral-control luminescence; series mostly up to 35 µM. In general terms: Counterscreens check selectivity or assay interference.
Consider `CCOCCCNC(=O)c1oc2ccc3c(c2c1C)C(O)CC(C)(C)O3` (stereo not drawn), for which the molecule was classed as inactive.
On to `NC(=O)c1ncn([C@@H]2O[C@H](C(=O)N[C@H](Cc3ccccc3)C(=O)O)[C@@H](O)[C@H]2O)n1`, for which the molecule was called inactive.
`CCc1nc2c(OCc3ccccc3C(=O)OC)cccn2c1N(C)C(=O)c1ccncc1`: the outcome was inactive.
`Cc1cccc(C)c1NC(=O)C1c2ccccc2Oc2ccccc21`: the molecule was called inactive.
With `O=c1[nH]c2cc(Cl)ccc2n(CCNc2ncc(C(F)(F)F)cc2Cl)c1=O`, the molecule was classed as inactive.
The result for `Nn1c(C2CCCCC2)nc2ccccc2c1=O` reads “inactive”; that for `O=C(c1cc(-c2ccccc2)nc2ccccc12)N1CCCC1`, “inactive”; that for `CNC(=O)c1cc(C(=O)c2ccccc2Br)c[nH]1`, “inactive”.
For `CSc1ccc(C(=O)C2CCCN(C(=O)c3ccc4c(c3)no[n+]4[O-])C2)cc1` (stereo not drawn), the outcome was inactive.
Take `CN(C(=O)[C@H]1O[C@@H](n2cnc(C(N)=O)n2)[C@H](O)[C@@H]1O)c1ccccc1`: the call was inactive.
Next, `CC(=O)Nc1c(C(=O)C2CC2)oc2ccccc12`: “inactive”; `Cc1ccc(-c2cnc3cccnn23)cc1F`: “inactive”; `CCN(c1ccccc1)S(=O)(=O)c1ccc(OC)c(OC)c1`: “inactive”.
Next, `O=S(=O)(c1ccc(=S)[nH]c1)N1CCCCCC1`: “inactive”.
Consider `CCC(=O)Nc1cc(C(C)(C)C)ccc1C(C)=O`, for which the molecule was classed as inactive.
As to `Cc1ccccc1C(=O)NC1CCSC1=O` (stereo not drawn), the result was inactive.
Consider `COc1ccc(C(=O)Nc2nnc(-c3cccs3)s2)cc1`, for which the outcome was inactive.
Next, `Cc1cc2nc(-c3ccccc3O)[nH]c2cc1C`: “inactive”; `c1csc(CNc2nc(Oc3ccncc3)c3sccc3n2)c1`: “inactive”.
Next, `O=C(Cn1cc(C(F)(F)F)ccc1=O)NCC1CCCO1` (stereo not drawn): “inactive”.
Consider `Cc1ccccc1Nc1c(-c2ccncc2)nc2ccc(Cl)cn12`, for which the molecule was called inactive.
For `O=C(O)c1c(NC(=O)N2CCOCC2)sc2c1CCCC2`, the molecule was called inactive.
Turning to `O=c1c(C(c2ccccc2)c2c(O)sc3ccccc3c2=O)c(O)sc2ccccc12`, the molecule was classed as inactive.
As for `Cn1c(=O)c2c(nc3n2CCCN3CCc2ccccc2)n(C)c1=O`, the molecule was classed as inactive.
Next, `COc1ccc(-c2[nH]c3ccccc3c2SCCN)cc1`: “inactive”; `COc1ccc(N2CC(C(=O)N3CCc4ccccc43)CC2=O)cc1` (stereo not drawn): “inactive”; `O=C1CSC(c2ccccc2)N1c1ccc(F)cc1F` (stereo not drawn): “inactive”.
Next, `CCc1nc2c(OCCC3CCCCC3)cccn2c1N(C)C(=O)c1ccco1`: “inactive”.
The result for `O=C(O)CC(CC(=O)Nc1ccc(C(=O)O)cc1)c1ccccc1` (stereo not drawn) reads “inactive”; that for `CC1CCN(C(=O)c2cccc(S(=O)(=O)N3CCN(c4ccccc4)CC3)c2)CC1`, “inactive”; that for `O=C(COC(=O)c1cccnc1Cl)Nc1cc(S(=O)(=O)N2CCCCCC2)ccc1Cl`, “inactive”.
Take `CC(=O)NN1C(=O)c2ccccc2NC1c1ccccc1O` (stereo not drawn): the call was inactive.
Next, `CN1CCN(c2ccc(CNC(=O)C3(C)Cc4c(-c5ccccc5)ccnc4O3)cc2)CC1` (stereo not drawn): “inactive”; `O=C(NC1CCCCC1)c1cccnc1Sc1ccccc1`: “inactive”.
The result for `COc1ccc(-c2nc(-c3cccnc3)no2)cc1OC` reads “inactive”.
Next, `COc1ccc(C(=O)Nc2nnc(-c3ccco3)s2)cc1`: “inactive”.
With `CCn1nc(C)c(NC(=O)c2cnn3c(C(F)F)cc(-c4ccccc4)nc23)c1C`, the outcome was inactive.
For the molecule `CCCc1cc(NCC2CCCO2)n2c(nc3ccccc32)c1C#N` (stereo not drawn), the molecule was called inactive.
Next, `COc1ccc(CCN(C)C(=O)Cn2c(=O)oc3ccccc32)cc1OC`: “inactive”; `CCc1nnc(NC(=O)C(c2ccccc2)c2ccccc2)s1`: “inactive”.
Next, `CCc1nc2c(OCc3ccccc3C)cccn2c1N(C)C(=O)c1ccco1`: “inactive”; `O=S(=O)(Nc1ncnc2sc3c(c12)CCC3)c1cc(F)ccc1F`: “inactive”; `CCN(CC)C(=O)n1c(Cc2ccccc2)nc2ccccc21`: “inactive”.
Next, `Cc1ccc(S(=O)(=O)/N=C(/Nc2cccc(O)c2)c2ccccc2)cc1`: “inactive”; `COc1cccc(CNC(=O)c2cccnc2Sc2ccccc2)c1`: “inactive”.
For `CCOc1ncccc1C(=O)NCc1cccc(OC)c1`, the call was inactive.
Turning to `Cc1c(-c2cccc(Cl)c2)nc2ccccc2c1C(=O)NC1CC1`, the outcome was inactive.
For the molecule `COc1ccc(CN(C)C(=O)Cn2cc(C)c(=O)[nH]c2=O)cc1OC`, the molecule was classed as inactive.
Next, `COc1ccc(-c2cc(NC=O)c3ncc(-c4ccc(OC)c(OC)c4)n3c2)cc1`: “inactive”; `CC(=O)Nc1cc(-c2ccc(N3CCN(C)CC3)cc2)cn2c(-c3cccc(C(=O)N(C)C)c3)cnc12`: “inactive”.
`O=C(NCc1ccc(Cl)cc1)c1cc(=O)[nH]c2ccc(S(=O)(=O)N3CCOCC3)cc12`: the outcome was inactive.
`O=C(Nc1ccc(S(=O)(=O)N2CCOCC2)cc1)c1ccc(=O)[nH]c1`: the molecule was classed as inactive.
For `COc1ccc2[nH]c3c(NCCCN4CCCC4=O)ncnc3c2c1`, the outcome was inactive.
As to `O=c1c(Cc2ccc(Cl)cc2Cl)c(O)ccn1CC(F)(F)F`, the molecule was called inactive.
As for `CCNc1nc(NCC)nc(Nn2cnnc2)n1`, the molecule was called inactive.
For `CS(=O)(=O)N1CCCCC1c1cc(C(=O)Nc2cccc3c2CCCC3)no1` (stereo not drawn), the molecule was called inactive.
With `CCOC(=O)c1nc(SC)n(C)c1C(=O)OCC`, the result was inactive.
The result for `COc1ccc2c(c1)C(C)(Cc1ccc(C(=O)c3ccccc3)cc1)C(=O)N2` (stereo not drawn) reads “inactive”.
`O=C(O)c1ccc(/C=N/n2c(C3CCCCC3)n[nH]c2=S)cc1`: the molecule was called inactive.
Consider `Cc1ccc(/C=N/n2c(-c3cccnc3)n[nH]c2=S)s1`, for which the outcome was inactive.
For the molecule `C[C@H]1[C@@H](c2ccccc2)Oc2c(Cl)cccc2S(=O)(=O)N1C`, the molecule was classed as inactive.
Next, `O=C(COc1ccccc1)N(Cc1cccc(F)c1)C1CCS(=O)(=O)C1` (stereo not drawn): “inactive”.
The result for `Cc1ccc(NCc2cccc(B(O)O)c2)cc1` reads “inactive”; that for `Cc1cccc(NCc2ccccc2)c1`, “inactive”.
The result for `Cc1cc(C)cc(Cn2c3ccc(NC(=S)NCc4ccccc4F)cc3c(=O)n2C)c1` reads “inactive”; that for `O=C(CCN1CCOCC1)c1ccc(N2CCCCC2)cc1`, “inactive”.
With `CC(C)Oc1ccc(C(=O)CCN2CCOCC2)cc1`, the molecule was classed as inactive.
With `CC(=O)NC1C(=O)N(CCN2CCOCC2)c2ccc(Br)cc21` (stereo not drawn), the molecule was classed as inactive.
The result for `O=C(c1ccc2c(c1)OCO2)N1CCc2ccccc2C1` reads “inactive”; that for `CCCn1c2ccccc2c2cn[nH]c(=O)c21`, “inactive”.
In the case of `CC1CCC(NCCNC(=O)c2ccco2)CC1` (stereo not drawn), the molecule was called inactive.
With `Cc1ccc(S(=O)(=O)Nc2nc(C)cc(NN)n2)cc1`, the outcome was inactive.
Regarding `FC(F)(F)c1cc(-c2ccccc2)nc(-n2cc(Cl)cn2)n1`, the result was inactive.
